Hit rate of the full screen: of about 53,000 compounds, about 900 (1.7%) showed an effect of 50% or more. The list comes from a sample in which strong results are over-represented; it also holds similar structures and randomly drawn compounds.

In the assay the test system is Mycobacterium tuberculosis. Briefly: Cornell - Phenotypic assay to identify agents that inhibit growth of Mycobacterium tuberculosis. Format: functional. Further details: scale not given: direction of the effect not stated beside the values. As to conditions: 10 mM as filed; unlikely as a test dose.
For the molecule `Cn1ncc2c(N3CCN4CCCCC4C3)nc(C3CCCC3)nc21` (stereo unspecified), the “Percent Effect” value stood at 27.57%. Regarding `CS(=O)(=O)N1CCC(CNC(=O)c2cnccn2)CC1`, the “Percent Effect” value is reported as -29.61%. Next, `CSCc1cccc(NC(=O)N2CCC(N3CC=CC3)C2)c1` (stereo unspecified): -39.08%.

With `COc1cccc(OCc2cc(C(=O)N3CC(O)C3)n[nH]2)c1`, the “Percent Effect” value was 3.061%. As for `COc1ccc(CC(=O)Nc2c(C)nc(N3CCCC3)nc2C)cc1`, the figure is 59.35%; as for `CCNc1nnc(CCn2nc(C)c(Br)c2C)s1`, 29.93%. As for `Cc1cccc(NC(=O)[C@@H]2CCCN2Cc2ccc(C#N)cc2F)n1`, the figure is 12.34%; as for `CC(Oc1ccc2c(c1)OCO2)C(=O)N1CCC(c2ncc[nH]2)CC1` (stereo unspecified), -2.052%. Next, `Cn1ccc(-c2cc(C(=O)N3CCC(O)CC3)c3ccccn23)n1`: -33.58%.

`Cc1ccc(OCCN2CCC(c3nc(C)n4c(C)csc34)CC2)cc1`: the “Percent Effect” value came to 54.47%.

With `O=C(Cn1ccnc1)N1CCCC(OCc2cccnc2)C1` (stereo unspecified), the “Percent Effect” value is given as -41.24%. Next, `Cc1cnc(CCNC(=O)NCCc2ccc(O)cc2)s1`: 16.98%. Next, `Cc1cncc(C2CCN(Cc3ccsc3)CC2)n1`: 41.74%. As for `CC(C)c1nn(C)c(N(C)C)c1CNCC(O)c1ccccc1F` (stereo unspecified), the figure is 40.49%; as for `CCOCC1CN(C(=O)c2ccnnc2)Cc2cnn(CC)c21.O=C(O)C(F)(F)F` (stereo unspecified), 10.27%. On to `CN(CCOc1ccccc1F)C1CCOC1=O` (stereo unspecified), for which the “Percent Effect” value is -18.35%. Regarding `CC(C)COC(=O)N1CCCN(C(C)c2nc(C(C)C)no2)CC1` (stereo unspecified), the “Percent Effect” value is 10.17%. As for `CCc1nc(CN(C)C(=O)CSC)no1`, the figure is 7.399%. Next, `Cc1nc(C(C)N2Cc3ncccc3C2=O)cs1` (stereo unspecified): 12.56%.

Turning to `COc1cccc(/C=C/CCN2CCCN(C(C)=O)CC2)c1`, the “Percent Effect” value worked out at 68.14%.

Consider `O=C(Nc1ccccc1)c1ccc(NCc2ccccc2CO)nn1`, for which the “Percent Effect” value amounted to 16.95%. As for `O=C(NCC(O)c1ccsc1)Nc1cccs1` (stereo unspecified), the “Percent Effect” value is recorded as 98.83%. Consider `Cc1nc(CNC2CCN(Cc3ccccc3)C2)sc1C` (stereo unspecified), for which the “Percent Effect” value worked out at 5.497%.

In the case of `NC(=O)C1CCCN1Cc1cccc(NC(=O)c2ccc(Cl)cc2F)c1` (stereo unspecified), the “Percent Effect” value was found to be -4.35%.

Turning to `CN1CCN(CC(CC(=O)Nc2ccc(Cl)cc2)C(=O)O)CC1` (stereo unspecified), the “Percent Effect” value was found to be 46.61%. Consider `COc1c(C)cnc(CN2CCCC2c2noc(C)n2)c1C` (stereo unspecified), for which the “Percent Effect” value was found to be -16.92%. Consider `Cc1ncc(C(=O)NCCNc2ncccn2)s1`, for which the “Percent Effect” value was found to be -0.6021%.

`CNC(=O)c1sc2ccccc2c1C1CCN(c2nc(C)cc(C)n2)C1` (stereo unspecified): the “Percent Effect” value is listed as 14.17%.

`Cc1cc2[nH]c(O)nc2cc1NCc1ccccc1`: the “Percent Effect” value was 38.01%. Next, `CCN(C(=O)Cc1ccc(NCc2ncc[nH]2)cc1)c1ccccc1`: 52.94%. Next, `CC(C)(C)n1ncc2c(=O)[nH]c(N3CCN(CC(F)F)CC3)nc21`: 62.42%.
